# Source: PubChem BioAssay
# Autofluor counter: flagged as autofluorescent in microsphere protease counterscreen. compound autofluorescence counterscreen, microsphere flow cytometry; active compounds read high. fluorescence intensity (no concentration beside the values). 3.1% of 360,000 active; in the data active = fluorescence intensity above about 16000; inconclusive = no clear call, values can overlap the other calls
# MazEF act: activators of E. coli MazEF toxin-antitoxin RNase; AID 504720; P0AE70; FAM/BHQ RNA-DNA oligo cleavage fluorescence, 5 h; activation, % at 20 µM; 0.32% of 350,000 active; in the data active = activation above about 50%
# Target sequence (P0AE70 whole entry, looked up): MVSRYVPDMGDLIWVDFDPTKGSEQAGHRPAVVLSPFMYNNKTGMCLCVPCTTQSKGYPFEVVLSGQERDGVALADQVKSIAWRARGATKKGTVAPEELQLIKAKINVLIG
# BoNT-A LC inh2: blocks Botulinum neurotoxin A light chain protease; inhibition, % at 10 µM; 0.17% of 360,000 active; multiplex microsphere protease substrate cleavage, flow cytometry; AID 588499
# Anthrax LF prot: blocks Bacillus anthracis lethal factor protease; P15917; inhibition, % at 10 µM; multiplex microsphere protease cleavage assay, LF; 0.12% of 360,000 active
# BoNT F protease: blocks Botulinum neurotoxin F light chain protease | Multiplex microsphere protease cleavage assay, flow cytometry | inhibition, % at 10 µM | 0.22% of 360,000 active | AID 588497; in the data active = inhibition above about 35%, passing the limit was not always enough; inconclusive = no clear call, values can overlap the other calls
# Numbers stand for hits; 0 = inactive; ? = inconclusive; - = no result given. Most compounds without a hit are left out; they make up all but 3.7% or so of the library. Rule as the data show it, unless noted: active = inhibition above about 30%; inconclusive = no clear call, values can overlap the other calls; inactive = below that.
SMILES,Autofluor counter,MazEF act,BoNT-A LC inh2,Anthrax LF prot,BoNT F protease
Cc1ccc(N=Nc2c(O)[nH]c3ccc(F)cc23)cc1,0,474,0,0,?
CC(C)C(O)P(=O)(OCc1ccccc1)c1ccc(N(C)C)cc1 (configuration not stated),20468,0,0,0,0
C#CCN(C[C@@H]1[C@@H](OC(=O)NCc2ccc(OC)c(OC)c2)[C@@H](OC(=O)NCc2ccc(OC)c(OC)c2)CN(C(=O)OC(C)C)N1C(=O)OC(C)C)S(=O)(=O)c1ccc(C)cc1,0,0,0,0,0
COCc1nnc(NC(=O)c2ccccc2Oc2ccccc2)s1,0,0,0,0,0
c1ccc(Oc2ncnc3sccc23)cc1,0,0,0,0,0
O/N=C/c1ccc2ccccc2n1,0,0,0,0,41
O=C(c1ccccc1F)N1CCN(c2ccccc2F)CC1,0,0,0,0,0
COCCOCCOCCC(=O)NC1CC2CCC1(C)C2(C)C (configuration not stated),21940,0,0,0,0
O=C(O)CCS(=O)(=O)Cc1cccc(Cl)c1,23460,0,0,0,0
O=c1nc2sc3ccccc3n2c(=O)n1-c1cccc(Cl)c1,0,0,0,0,0
Cc1nnc(SCc2ccc(F)cc2Cl)s1,19791,0,0,0,0
COCCn1cc(C(=O)N2CCCC(C)C2)c2c3ccccc3n(C)c2c1=O (configuration not stated),0,0,0,0,0
Cc1c(NS(=O)(=O)c2ccc3[nH]c(=O)[nH]c3c2)c(=O)n(-c2ccccc2)n1C,20240,0,0,0,0
CN(C)C(=C(C#N)C#N)N1CCN(c2ccc(Cl)cc2)CC1,0,0,0,0,0
CCOC(=O)c1cnc(SCC(=O)c2ccccc2)nc1N,24281,0,0,0,0
COc1ccc(N2CCN(C(CNC(=O)C(=O)NC3CCCC3)c3ccco3)CC2)cc1 (configuration not stated),0,0,0,0,0
COC(=O)c1ccc(N2CCC(c3cc(-c4ccc(OC)cc4)n[nH]3)CC2)c([N+](=O)[O-])c1,23463,0,0,0,0
O/N=C/c1ccc2cccc(O)c2n1,0,0,0,0,0
Cc1ccc(N2CCCn3c2cc(C)c(C#N)c3=O)cc1C,21058,0,0,0,0
CC(=O)c1ccc(NC2c3ncccc3C(=O)N2Cc2ccc(F)cc2)cc1 (configuration not stated),21897,0,0,0,0
COC(=O)c1cc(=O)nc(NN=Cc2ccc(C)cc2)s1,0,-,0,0,0
CC(=O)Nc1cc(-c2cccnc2)cn2c(-c3ccc(F)cc3)cnc12,0,-,0,0,0
CN(C)C(=O)Cn1c(=O)n(C)c2ccccc21,22347,0,0,0,0
c1ccc(CCc2nn3c(Cn4nnc5ccccc54)nnc3s2)cc1,0,0,0,0,0
O=C(CSc1nccc(=O)[nH]1)Nc1ccc(F)c(Cl)c1,24003,0,?,0,0
SMILES,Autofluor counter,MazEF act,BoNT-A LC inh2,Anthrax LF prot,BoNT F protease
COc1ccc(C(=O)NNC(=O)CSc2nnc(COc3ccccc3)n2C)cc1,16210,0,0,0,0
Cc1cc(NCCN2CCOCC2)n2nc(C)c(-c3ccccc3)c2n1,0,0,0,0,0
COc1ccc(CCNc2oc(Cc3cccc4ccccc34)nc2C#N)cc1OC,0,0,0,0,0
O=[N+]([O-])c1ccc(NN=Cc2cccc3ccccc23)nc1,0,123,0,0,0
CCOC(=O)C1CCCN(C2=NC(=O)/C(=C/c3ccc(N(C)C)cc3)S2)C1 (configuration not stated),0,0,0,0,0
CCCC(NS(=O)(=O)c1ccc(Br)cc1)C(=O)O (configuration not stated),25446,0,0,0,0
CC(=O)Nc1cncc(-c2cccc(C(=O)N3CCOCC3)c2)n1,0,-,0,0,0
Nn1c(SCc2ccccc2F)nnc1-c1ccncc1,-,0,-,-,-
CCCN(C(=O)CCOc1ccc(C(C)(C)C)cc1)c1c(N)n(Cc2ccccc2)c(=O)[nH]c1=O,0,0,0,0,0
CC(=O)Oc1ccc2c(=O)c(N3C(=O)c4ccccc4C3=O)c(C)oc2c1,0,0,0,0,0
O=C(CCN1CCN(c2ccccc2)CC1)c1ccc(Br)cc1,0,0,0,0,0
O=C(Nc1cccc(C(F)(F)F)c1)C1CCCN(S(=O)(=O)c2cnc[nH]2)C1 (configuration not stated),22065,0,0,0,0
COc1ccc(C(N)=O)cc1N,20559,0,0,0,0
O=c1oc2ccccc2cc1-c1nc2c(s1)CCCC2,23234,0,?,0,0
O=C1C(=Cc2ccc(Br)o2)C(=O)c2ccccc21,0,0,0,0,34.5
COC(=O)c1ccccc1NC(=S)NC(=O)COc1ccc(C(C)C)cc1,0,0,0,0,0
CNc1nc2ccccc2n(C)c1=O,0,0,0,0,0
NC(=O)c1ccsc1NC(=O)CSc1n[nH]c(N)n1,0,0,0,0,0
COc1cc2c(cc1NC(=O)COc1ccccc1OC)oc1ccccc12,20273,0,0,0,0
CN(Cc1ccc(C(C)(C)C)cc1)C(=O)c1ccc2c(c1)OCO2,-,0,-,-,-
O=C(NCC(F)(F)F)Nc1ncccn1,0,0,0,0,0
O=C(Nc1ccccc1)C(Cc1cccs1)c1nn[nH]n1 (configuration not stated),0,0,0,0,0
CC(=O)N1C[C@@H](CO)[C@@H](N(C)C(=O)C(C)(C)C)C[C@H]1c1ccccc1,0,-,0,0,0
CCCCCNC(=O)C(C#N)c1nc2ccccc2nc1N1CCCC1 (configuration not stated),0,0,0,0,0
COc1ccc(C(=O)N2CCCC(c3nc(-c4cccs4)no3)C2)cc1OC (configuration not stated),25010,0,0,0,0
SMILES,Autofluor counter,MazEF act,BoNT-A LC inh2,Anthrax LF prot,BoNT F protease
CCOc1ccc(C2/C(=C(/O)c3ccc(F)cc3)C(=O)C(=O)N2CCCN(C)C)cc1 (configuration not stated),0,0,0,0,0
Cc1cccc(C(=O)Nc2ccc(Cl)cc2C(=O)c2ccccc2)c1,20672,0,?,0,0
CCC1(C2C=COC=C2)NC(=O)NC1=O (configuration not stated),0,-,0,0,0
CCCCCCNC(=O)C(C#N)c1nc2ccccc2nc1N1CCOCC1 (configuration not stated),0,577,0,0,0
CCOC(=O)c1c(-c2ccccc2Cl)cn2ccccc12,21999,0,0,0,0
Cc1ccccc1S(=O)(=O)NC(=O)C1(C)CCN1C(=O)CC1CCCC1 (configuration not stated),0,-,0,0,0
CCCC(=O)N(Cc1cc2cc(OC)ccc2[nH]c1=O)c1ccccc1OC,0,0,0,0,0
CCOC(=O)c1c(C)[nH]c(C)c1C(=O)COC(=O)c1ccc(S(=O)(=O)N(CC)CC)cc1,16763,0,?,0,0
COc1ccc(C2c3ccc4ccccc4c3Oc3ncn(CCN(C)C)c(=N)c32)cc1 (configuration not stated),0,0,0,0,0
